Data from PubChem BioAssay AID602382 (Sanford-Burnham Center for Chemical Genomics, 2012).
The other results are listed elsewhere or left out. Unmarked numbers belong to inactive results. No rule for the calls is given here.

Test: beacon detection-step fluorescence artefacts – biochemical, fluorescent molecular beacon, artefact control for DNMT1 inhibitor project, dose response (AID 602382)
Conditions: spectral interference counter-screen

Cc1c(C(=O)O)cccc1-n1c(C)cc(/C=C2\C(=O)NC(=O)N(c3ccc4c(c3)OCO4)C2=O)c1C
IC50: > 99 µM
